Source: PMC11006913

target: PROP1 (Homo sapiens, UniProt O75360 56-141); test: PBM; 200 nM protein, PBS; details: dsDNA, one strand shown
Sequence (O75360 56-141): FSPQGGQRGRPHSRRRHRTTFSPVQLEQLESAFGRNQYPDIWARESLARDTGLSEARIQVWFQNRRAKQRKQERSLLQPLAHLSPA

Point of comparison: CCCCCCTC, binding signal 6.57 upbm affinity estimate (log intensity, higher = more binding, comparable within an allelic series). Against it:
- CGGAGCCC — higher, 6.65 upbm affinity estimate (log intensity, higher = more binding, comparable within an allelic series)
- AGCCGTGG — higher, 6.79 upbm affinity estimate (log intensity, higher = more binding, comparable within an allelic series)

target: PROP1 (Homo sapiens, UniProt O75360 56-141, R99H); test: PBM; 200 nM protein, PBS; details: dsDNA, one strand shown
Sequence (O75360 56-141 R99H): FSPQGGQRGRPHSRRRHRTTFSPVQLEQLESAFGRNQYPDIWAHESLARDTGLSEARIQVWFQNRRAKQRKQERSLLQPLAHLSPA

Point of comparison: CGGAGCCC, binding signal 6.77 upbm affinity estimate (log intensity, higher = more binding, comparable within an allelic series). Against it:
- CCCCCCTC — lower, 6.41 upbm affinity estimate (log intensity, higher = more binding, comparable within an allelic series)
- AGCCGTGG — higher, 6.82 upbm affinity estimate (log intensity, higher = more binding, comparable within an allelic series)

target: ALX3 (Homo sapiens, UniProt O95076 139-225, L168Q); test: PBM; 200 nM protein, PBS; details: dsDNA, one strand shown
Sequence (O95076 139-225 L168Q): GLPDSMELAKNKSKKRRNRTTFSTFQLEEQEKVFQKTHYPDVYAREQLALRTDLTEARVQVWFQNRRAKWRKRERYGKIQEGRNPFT

Point of comparison: AGGTGGGG, binding signal 7.87 upbm affinity estimate (log intensity, higher = more binding, comparable within an allelic series). Against it:
- CCTCCCAG — lower, 7.76 upbm affinity estimate (log intensity, higher = more binding, comparable within an allelic series)
- CCCCCCTC — lower, 7.57 upbm affinity estimate (log intensity, higher = more binding, comparable within an allelic series)

target: HOXD13 (Homo sapiens, UniProt P35453 263-343, T313A); test: PBM; 200 nM protein, PBS; details: dsDNA, one strand shown
Sequence (P35453 263-343 T313A): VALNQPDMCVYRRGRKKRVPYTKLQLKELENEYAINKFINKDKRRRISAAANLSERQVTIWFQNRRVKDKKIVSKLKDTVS

Point of comparison: CCCCCCAC, binding signal 9.15 upbm affinity estimate (log intensity, higher = more binding, comparable within an allelic series). Against it:
- TCGGGCCA — higher, 9.66 upbm affinity estimate (log intensity, higher = more binding, comparable within an allelic series)
- CTTATAAA — higher, 11.5 upbm affinity estimate (log intensity, higher = more binding, comparable within an allelic series)
- CCCCCCTC — higher, 9.19 upbm affinity estimate (log intensity, higher = more binding, comparable within an allelic series)
- CCCTGCGG — higher, 9.6 upbm affinity estimate (log intensity, higher = more binding, comparable within an allelic series)
- AGGGGCTC — higher, 9.7 upbm affinity estimate (log intensity, higher = more binding, comparable within an allelic series)
- GCAGCGCC — higher, 9.59 upbm affinity estimate (log intensity, higher = more binding, comparable within an allelic series)
- AGCCGTGG — higher, 9.83 upbm affinity estimate (log intensity, higher = more binding, comparable within an allelic series)
- GGAGAACC — higher, 9.73 upbm affinity estimate (log intensity, higher = more binding, comparable within an allelic series)
- ATTTAATA — higher, 11.8 upbm affinity estimate (log intensity, higher = more binding, comparable within an allelic series)
- CTGCCTCC — higher, 9.56 upbm affinity estimate (log intensity, higher = more binding, comparable within an allelic series)

target: HOXC9 (Homo sapiens, UniProt P31274 178-260, R222W); test: PBM; 200 nM protein, PBS; details: dsDNA, one strand shown
Sequence (P31274 178-260 R222W): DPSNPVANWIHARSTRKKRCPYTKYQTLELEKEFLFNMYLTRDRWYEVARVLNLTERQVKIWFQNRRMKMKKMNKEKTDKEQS

Point of comparison: TCCAGGGA, binding signal 9.68 upbm affinity estimate (log intensity, higher = more binding, comparable within an allelic series). Against it:
- TCGGGCCA — higher, 9.7 upbm affinity estimate (log intensity, higher = more binding, comparable within an allelic series)
- ACGTTGGG — higher, 9.77 upbm affinity estimate (log intensity, higher = more binding, comparable within an allelic series)
- CCTCCCAG — lower, 9.67 upbm affinity estimate (log intensity, higher = more binding, comparable within an allelic series)
- CACGCGGG — lower, 9.63 upbm affinity estimate (log intensity, higher = more binding, comparable within an allelic series)
- CGGGCCAG — higher, 9.77 upbm affinity estimate (log intensity, higher = more binding, comparable within an allelic series)
- CCGGGTAC — lower, 9.63 upbm affinity estimate (log intensity, higher = more binding, comparable within an allelic series)
- CCCAGGTC — lower, 9.65 upbm affinity estimate (log intensity, higher = more binding, comparable within an allelic series)
- CGGAGCCC — lower, 9.51 upbm affinity estimate (log intensity, higher = more binding, comparable within an allelic series)
- CCCCCCAC — lower, 9.29 upbm affinity estimate (log intensity, higher = more binding, comparable within an allelic series)
- CCCCCCTC — lower, 9.27 upbm affinity estimate (log intensity, higher = more binding, comparable within an allelic series)
- AGGTGGGG — higher, 9.81 upbm affinity estimate (log intensity, higher = more binding, comparable within an allelic series)
- AGTAATAA — higher, 10.9 upbm affinity estimate (log intensity, higher = more binding, comparable within an allelic series)
- GAGGGTCC — lower, 9.63 upbm affinity estimate (log intensity, higher = more binding, comparable within an allelic series)
- CCTGCCGC — lower, 9.67 upbm affinity estimate (log intensity, higher = more binding, comparable within an allelic series)
- CCCTGCGG — lower, 9.56 upbm affinity estimate (log intensity, higher = more binding, comparable within an allelic series)
- GCGTCGCC — higher, 9.77 upbm affinity estimate (log intensity, higher = more binding, comparable within an allelic series)
- AGGGGCTC — lower, 9.6 upbm affinity estimate (log intensity, higher = more binding, comparable within an allelic series)
- GCAGCGCC — higher, 9.72 upbm affinity estimate (log intensity, higher = more binding, comparable within an allelic series)
- AGCCGTGG — higher, 9.77 upbm affinity estimate (log intensity, higher = more binding, comparable within an allelic series)
- GGAGAACC — higher, 9.79 upbm affinity estimate (log intensity, higher = more binding, comparable within an allelic series)
- CCTCTCCA — higher, 9.7 upbm affinity estimate (log intensity, higher = more binding, comparable within an allelic series)
- CCTACTCG — higher, 9.71 upbm affinity estimate (log intensity, higher = more binding, comparable within an allelic series)
- CGCGGGAG — lower, 9.64 upbm affinity estimate (log intensity, higher = more binding, comparable within an allelic series)
- ATTTAATA — higher, 11.1 upbm affinity estimate (log intensity, higher = more binding, comparable within an allelic series)
- CTGCCTCC — lower, 9.6 upbm affinity estimate (log intensity, higher = more binding, comparable within an allelic series)
- CTCCACGC — higher, 9.78 upbm affinity estimate (log intensity, higher = more binding, comparable within an allelic series)
